This is a sample that favours compounds with a hit; in the whole collection about 19% have one here.
TGFb inhibitor – qHTS for Inhibitors of TGF-b | HepG2 CAGA-GFP TGF-b/SMAD3 reporter, GFP fluorescence, 18 h; TGF-beta stimulated, 500 pg/mL final | Potency, µM (doses to about 46.1 µM), inactives show at the top dose activity, negative = inhibition, hits mostly inhibitors | actives 1.2% (n = 410,000) | AID 588855, 2011; further: potency means the concentration at half of the fitted maximal effect; on the % scale 0 is the no-effect control and ±100 the full control effect; nearly all actives have a fitted effect of over 65% in size
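Read-out: total well GFP (ex488/em500-530) summed from mean per-cell fluorescence. Cells: HEPG2 CAGA-GFP, 1% FBS DMEM, 18 h at 37 degrees C with 500 pg/mL final TGF-beta. Unstimulated wells served as the full-inhibition control; stimulated DMSO wells = 0%.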
DT40 TDP1 no CPT – qHTS for Inhibitors of human tyrosyl-DNA phosphodiesterase 1 (TDP1): qHTS in cells in absence of CPT; DT40 Tdp1-/- hTDP1 cells, no CPT, ATP luminescence, 48 h; Potency, µM (top dose mostly 46.2 µM), for inactives: at the top dose activity change, negative = growth inhibition, most hits filed as inhibitors; actives 15% (n = 420,000); AID 686978, 2013; further: potency means the concentration at half of the fitted maximal effect; on the % scale 0 is the no-effect control and ±100 the full control effect; nearly all actives have a fitted effect of over 55% in size
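Luminescent ATP content (CellTiter-Glo) served as the growth readout. Knockout chicken DT40 cells expressing human TDP1 were exposed to compounds without camptothecin for a minimum 48 hr at 37 °C.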
S-ASM inh – Inhibitors of Secretory Acid Sphingomyelinase (S-ASM): qHTS; Potency, µM (top dose mostly 57.5 µM), inactives show at the highest dose activity change, negative = inhibition, most hits filed as inhibitors; placental ASM, HMU-PC fluorogenic substrate, 60 min; Sphingomyelin phosphodiesterase (Homo sapiens), P17405; AID 504937, 2011; actives 0.006% (n = 340,000); further: potency means the concentration at half of the fitted maximal effect
Target sequence (P17405 47-631 limits assumed): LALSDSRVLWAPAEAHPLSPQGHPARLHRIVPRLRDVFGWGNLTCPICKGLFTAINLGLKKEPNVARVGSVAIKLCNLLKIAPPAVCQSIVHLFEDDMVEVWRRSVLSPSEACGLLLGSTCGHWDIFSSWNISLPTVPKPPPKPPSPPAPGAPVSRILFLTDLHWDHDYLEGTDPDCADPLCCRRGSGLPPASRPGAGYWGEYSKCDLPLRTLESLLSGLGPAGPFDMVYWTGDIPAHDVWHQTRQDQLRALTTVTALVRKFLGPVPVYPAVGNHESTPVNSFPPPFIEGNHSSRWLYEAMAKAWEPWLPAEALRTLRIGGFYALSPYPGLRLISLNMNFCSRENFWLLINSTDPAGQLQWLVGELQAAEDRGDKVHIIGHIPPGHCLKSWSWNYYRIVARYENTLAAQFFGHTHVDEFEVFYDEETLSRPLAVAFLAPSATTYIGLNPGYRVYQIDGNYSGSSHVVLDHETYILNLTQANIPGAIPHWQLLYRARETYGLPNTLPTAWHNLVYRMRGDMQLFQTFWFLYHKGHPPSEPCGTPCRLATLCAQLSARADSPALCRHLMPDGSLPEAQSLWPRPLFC
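Fluorescence read-out (Ex 386 nm, Em 447 nm) after stopping the reaction at pH 10. Enzyme: ASM from human placenta; substrate HMU-PC0, 9 uM final; 60 min, 37 °C. Compound preincubation 10 min, ambient temperature.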
IL-1B inflam inh – qHTS for Inhibitors of Inflammasome Signaling: IL-1-beta AlphaLISA Primary Screen. THP-1 LPS/ATP IL-1B secretion, AlphaLISA, 16 h; stronger effect = lower value. actives 4.7% (n = 360,000). activity change, % at 57.5 µM. AID 743279, 2014; in the data active means activity change below about -50%; inconclusive means mostly about -30% to -49%; further: on the % scale 0 is the no-effect control and ±100 the full control effect
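Secreted IL-1B measured by AlphaLISA bead assay after 16 h compound exposure of THP-1 cells; compounds (final up to 57.5 uM) added 1 h before LPS (250 ng/mL) and ATP (1.25 mM) stimulation; lower signal means less secretion.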
HepG2 viability – qHTS for Inhibitors of TGF-b: Cytotox Counterscreen; HepG2 CAGA-GFP viability, ATP luminescence, 18 h; Potency, µM (highest dose often 46.1 µM), inactives show at the highest dose activity change, negative = cytotoxicity, actives largely listed as cytotoxic; actives 0.76% (n = 410,000); AID 588856, 2011; further: potency means the concentration at half of the fitted maximal effect
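HepG2 CAGA-GFP cells (1000/well, DMEM with 1% FBS) received compound, then TGF-beta at 500 pg/mL final, and were incubated 18 hours at 37 degrees C. Viability was read by CellTiter-Glo luminescence. Media-only wells were set as complete cell-killing and DMSO as no toxicity.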
DT40 TDP1 CPT – qHTS for Inhibitors of human tyrosyl-DNA phosphodiesterase 1 (TDP1): qHTS in cells in presence of CPT; chicken DT40 Tdp1-/-;hTDP1 cells + 20 nM CPT, ATP luminescence, 48 h; Potency, µM (doses to about 46.2 µM), for the others: at the top dose activity change, negative = growth inhibition, actives largely listed as inhibitors; actives 12% (n = 420,000); further: potency means the concentration at half of the fitted maximal effect; on the % scale 0 is the no-effect control and ±100 the full control effect; nearly all actives have a fitted effect of over 55% in size
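Cell growth measured by CellTiter-Glo luminescence after a minimum 48 h, 37 C compound exposure with 20 nM CPT in Tdp1-knockout DT40 cells stably expressing hTDP1, seeded 400/well; qHTS titration format.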
* hit, by the source's call; i = inactive; u = inconclusive; x = no result shown; ! = not active in a repeat. Unless noted, the call rests on the fitted dose curve; in most records, active means well fitted curve in the direction sought with a large enough effect; inconclusive means small, poorly fitted or top-dose-only effect, or another doubt; inactive means no such curve, though single readings can be large; an effect the other way counts as inactive or inconclusive.

SMILES	TGFb inhibitor	DT40 TDP1 no CPT	S-ASM inh	IL-1B inflam inh	HepG2 viability	DT40 TDP1 CPT
COC(=O)C1CCN(S(=O)(=O)Cc2ccccc2Cl)CC1	1%	5%	0%	2	19%	-2%
OCCNCc1cc(Br)ccc1OCc1ccccc1	6%	16µM*	0%	-58*	-11%	23µM*
Cc1ccc(NCc2ccccc2O)c(C)c1	u	-14%	-2%	-17	-14%	12%
C/C(=C(/CCO)SSCC1CCCO1)N(C=O)Cc1cnc(C)nc1N (centres undefined)	-3%	21µM*	-1%	9	-1%	21µM*!
COc1ccc(Cl)cc1NS(=O)(=O)c1cccc(C(=O)NCCCN2CCCC2=O)c1	7%	-12%	-5%	21	1%	u
CCOC(=O)c1c(NC(=O)CSc2nnnn2-c2ccccc2OCC)sc2c1CC(C)(C)NC2(C)C	u	15µM*	-5%	-78*	-48%	u
CCN1C(=O)CC(N2CCN(c3ccc(C(=O)c4ccncc4)cc3)CC2)C1=O (centres undefined)	-7%	-13%	-3%	17	-7%	u
Cc1ccc(C2C(C#N)=C(N)Oc3n[nH]c(-c4ccccc4)c32)o1 (centres undefined)	-4%	23µM*	-2%	4	3%	13µM*
O=C(C1CCCCC1)N(Cc1nc2sc3c(c2c(=O)[nH]1)CCCC3)Cc1cccs1	5%	13µM*	-15%	14	-9%	u
CC(=O)CCc1oc2c([N+](=O)[O-])cccc2c1-c1ccc(C)o1	-24%	u	-5%	0	-31%	u
O=C(COC(=O)c1ccccc1C(=O)c1ccc(Cl)cc1)NCC1CCCO1 (centres undefined)	7%	-11%	-2%	u	2%	3%
Brc1cc(Br)c[n+](CCc2ccccc2)c1	2%	14µM*	x	x	6%	11µM*
CC(=O)c1cccc(N(C(=O)c2csnn2)C(C(=O)NC2CCCC2)c2ccccc2)c1 (centres undefined)	-17%	-21%	4%	26	4%	-26%
CCN(CC)S(=O)(=O)c1cc(-c2nnc(-c3ccc(Br)cc3)o2)ccc1Cl	-7%	18µM*	-6%	u	1%	12µM*
CCc1ccc(NC(=O)NCCN2CCCCC2)cc1	-18%	15%	3%	32	-1%	3%
O=C(Nc1ccncc1)c1ccc(Cl)c(Cl)c1	-26%	12µM*	1%	u	-14%	-22%
O=C(c1cccs1)N1CCN(c2nc3ccccc3s2)CC1	-4%	u	-3%	52	2%	u
CCOc1cc(C(=O)Nc2ccc3c(c2)n(C)c(=O)c(=O)n3C)cc(OCC)c1OCC	-14%	u	x	x	-27%	u
CNS(=O)(=O)c1cccc(C(=O)OCCCOC(=O)c2cccc(S(=O)(=O)NC)c2)c1	3%	u	6%	13	1%	u
CCNC(=O)COc1ccc(OCc2ccccc2)cc1	8%	u	1%	-16	9%	-18%
O=C(CN1CCc2ccccc2C1)Nc1ccc(OC(F)(F)F)cc1	6%	-22%	6%	-65*	-9%	12%
Cc1ccc(-n2[nH]c(C)c(C=NC34CN5CN(CN(C5)C3)C4)c2=O)cc1C	9%	21µM*	0%	-3	10µM*	9.2µM*
O=C(NCCCc1nc2ccccc2n1Cc1ccccc1F)c1ccco1	u	u	x	x	-25%	u
O=C(NCC1CCCO1)C(c1cccs1)N(Cc1ccccc1Cl)C(=O)c1ccc(-c2ccccc2)[nH]1 (centres undefined)	u	23µM*	-8%	u	3%	u
Cc1ccc(Cl)cc1N1CCN(C(=O)c2ccc3c(c2)N(Cc2ccc(F)cc2)CCS3)CC1	-3%	u	x	x	0%	u
SMILES	TGFb inhibitor	DT40 TDP1 no CPT	S-ASM inh	IL-1B inflam inh	HepG2 viability	DT40 TDP1 CPT
COc1ccc(NC(=O)c2nn(C)c(=O)c3ccccc23)cc1S(=O)(=O)Nc1ccccc1Cl	7%	u	-11%	-25	-10%	u
COc1ccc(CCN(Cc2cc3cc(C)c(C)cc3nc2Cl)C(=O)C2CC2)cc1	11%	21µM*	-5%	33	-13%	26µM*
Cc1sc2ncn(CC(=O)N3CCN(c4cccc(Cl)c4)CC3)c(=O)c2c1S(=O)(=O)N1CCN(c2ncccn2)CC1	-16%	-26%	x	x	-3%	-19%
Cc1nnc2ccc(-c3cccc(NS(C)(=O)=O)c3)nn12	16%	-16%	0%	0	-3%	-3%
CCC(C)(C)C1CCc2[nH]nc(C(=O)N/N=C(\C)c3ccco3)c2C1 (centres undefined)	14µM*	u	-2%	-87*	-66%	u
Cc1ccc(NC(=O)c2cc(-c3cccs3)nc3ccccc23)nc1	-24%	13µM*	111%	u	4%	23µM*
CCc1ccc(NC(=O)Cn2c(=O)n(CCCC(=O)NCc3ccc4c(c3)OCO4)c(=O)c3ccccc32)cc1	0%	u	x	x	-19%	21µM*
CCn1cc(Cl)c(C(=O)N2N=C3/C(=C/c4cccs4)CCCC3C2c2cccs2)n1 (centres undefined)	5%	u	-17%	u	-2%	18µM*
Cc1cccc(NC(=O)CCC2CCN(C(=O)C3CC=CCC3)CC2)c1 (centres undefined)	-6%	12µM*	-1%	i	0%	12µM*
CC(C)(C)N(Cc1ccccc1)C(=O)COC(=O)C1CCN(c2ccc(C(F)(F)F)cn2)CC1	u	15µM*	-9%	2	-17%	u
CCCSc1nnc(-c2cccc(S(=O)(=O)N(C)C)c2)n1-c1cc(OC)ccc1OC	u	11µM*	0%	5	-17%	11µM*
O=C(Nc1ccn(CCCNCc2ccccn2)c(=O)n1)OCc1ccccc1	5%	0%	-13%	21	0%	10%
O=C(CN1CCN(S(=O)(=O)c2cc(Cl)ccc2Cl)CC1)Nc1cccc(F)c1	u	u	x	x	-31%	u
O=C(NCCCCc1ccccc1)c1nn(-c2ccccc2)nc1CO	0%	-16%	x	x	-27%	-16%
NS(=O)(=O)c1ccc(CCNCc2cc(Br)ccc2OCc2ccccc2)cc1	u	12µM*	-1%	-54*	-60%	15µM*
